Assay results published in PubChem BioAssay (Tox21).
Results filed as inconclusive are left out. Active and inactive are the calls of the source. Unless noted, the call rests on the fitted dose curve; in most records, active means well fitted curve in the direction sought with a large enough effect in the repeat runs; inconclusive means weak or mixed curves; inactive means no such curve, though single readings can be large; an effect the other way counts as inactive or inconclusive.

What was measured:
[1] = target: Retinoic acid receptor RXR-alpha (Homo sapiens) (UniProt P19793); assay: qHTS assay to identify small molecule agonists of the RXR signaling pathway (AID 1159527; calls by dose curve; further: nearly all actives have a fitted effect of over 35% in size; further: potency means the concentration at half of the fitted maximal effect)
Retinoic acid receptor RXR-alpha (Homo sapiens), sequence (P19793 whole entry, looked up): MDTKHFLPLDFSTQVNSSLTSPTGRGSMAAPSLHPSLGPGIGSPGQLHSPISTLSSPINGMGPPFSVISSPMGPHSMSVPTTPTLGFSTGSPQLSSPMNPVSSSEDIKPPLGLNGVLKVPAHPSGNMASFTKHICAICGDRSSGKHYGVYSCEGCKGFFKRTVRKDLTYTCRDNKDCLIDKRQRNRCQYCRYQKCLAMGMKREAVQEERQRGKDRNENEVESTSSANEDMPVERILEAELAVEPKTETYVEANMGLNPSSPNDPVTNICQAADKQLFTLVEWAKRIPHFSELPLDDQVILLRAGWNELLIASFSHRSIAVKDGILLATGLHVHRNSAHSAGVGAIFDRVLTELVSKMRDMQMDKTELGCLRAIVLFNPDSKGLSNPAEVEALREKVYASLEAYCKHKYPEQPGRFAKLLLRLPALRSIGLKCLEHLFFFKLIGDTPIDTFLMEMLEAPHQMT
How it was run: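 GeneBLAzer RXR-alpha-UAS-bla HEK 293T cells in medium with 2% charcoal-stripped FBS, pre-incubated 5 hr at 37 C, then exposed to compounds 16 hr. Beta-lactamase reporter read by FRET substrate, 2 hr room temperature, 460/530 nm emission.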

[2] = qHTS assay to identify small molecule agonists of the RXR signaling pathway - cell viability counter screen (AID 1159529); further: series mostly up to about 77 µM; nearly all actives have a fitted effect of over 50% in size
How it was run: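 RXR-alpha-UAS-bla HEK 293T cells in medium with 2% charcoal-stripped FBS were preincubated 5 hr, then exposed to compounds for 16 hr at 37 C. Viability was read as CellTiter-Glo luminescence after 30 min at room temperature.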

[3] = qHTS assay to identify small molecule antagonists of the retinoid acid receptor (RAR) signaling pathway - cell viability counter screen (AID 1159551); further: nearly all actives have a fitted effect of over 35% in size
How it was run: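 C3RL4 RARE-luciferase cells, 1,000/well, incubated overnight, then dosed with compound plus 1 uM retinol (final). After 6 hr at 37 C, viability read by CellTiter-Glo ATP luminescence following 30 min at room temperature.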

[4] = qHTS assay to identify small molecule antagonists of the estrogen related receptor (ERR) signaling pathway from Tox21 library - cell viability counter screen (AID 1224834); further: nearly all actives have a fitted effect of over 30% in size
How it was run: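 ERR reporter cells, 2,000 per well, rested 6 h, then exposed to compound in DMSO for 17.5 hours at 37 C. Viability read as fluorescence after 30 min with CellTiter-Fluor.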

[5] = target: Luciferin 4-monooxygenase (Photinus pyralis) (UniProt P08659); assay: qHTS assay to identify small molecule inhibitors of firefly luciferase (AID 1224835); further: series mostly up to about 120 µM; nearly all actives have a fitted effect of over 25% in size
Luciferin 4-monooxygenase (Photinus pyralis), sequence (P08659 whole entry, looked up): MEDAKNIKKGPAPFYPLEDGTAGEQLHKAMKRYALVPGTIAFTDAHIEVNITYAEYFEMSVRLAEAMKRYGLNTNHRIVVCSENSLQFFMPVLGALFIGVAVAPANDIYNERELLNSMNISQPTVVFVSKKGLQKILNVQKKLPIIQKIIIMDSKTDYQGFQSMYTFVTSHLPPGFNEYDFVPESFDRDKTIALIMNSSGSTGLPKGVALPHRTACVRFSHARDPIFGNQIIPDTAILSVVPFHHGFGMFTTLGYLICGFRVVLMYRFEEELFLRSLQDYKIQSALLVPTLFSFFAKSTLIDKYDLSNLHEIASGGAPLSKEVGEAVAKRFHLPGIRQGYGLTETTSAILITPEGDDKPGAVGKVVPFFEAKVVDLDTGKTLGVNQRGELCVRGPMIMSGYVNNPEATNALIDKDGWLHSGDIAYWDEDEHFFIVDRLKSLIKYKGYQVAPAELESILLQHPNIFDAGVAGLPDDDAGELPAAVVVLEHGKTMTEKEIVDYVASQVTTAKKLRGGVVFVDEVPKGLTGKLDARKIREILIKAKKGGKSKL
How it was run: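 Quantitative HTS format; KM concentrations of both substrates. Purified P. pyralis FLuc activity quantified from luminescence images.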

[6] = qHTS assay to identify small molecule agonists of the constitutive androstane receptor (CAR) signaling pathway - cell viability counter screen (AID 1224836); further: series mostly up to about 92 µM; nearly all actives have a fitted effect of over 45% in size
How it was run: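 HepG2 cells stably carrying hCAR and a CYP2B6-2.2kb reporter were plated 4 h, then given compounds at 15 concentrations plus PK11195 (final 0.75 uM). After 23 h at 37 C, viability was read by CellTiter-Fluor fluorescence.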

[7] = qHTS assay to identify small molecule antagonists of the constitutive androstane receptor (CAR) signaling pathway - cell viability counter screen (AID 1224837); further: series mostly up to about 92 µM; nearly all actives have a fitted effect of over 45% in size
How it was run: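 HepG2 cells stably carrying hCAR and CYP2B6-2.2kb reporter, stimulated with 50 nM CITCO and compounds at 15 concentrations for 23 h at 37 C. Viability measured by CellTiter-Fluor fluorescence.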

[8] = qHTS assay to identify small molecule antagonists of the estrogen related receptor signaling pathway with the pleiotropic PPARgamma coactivator (PGC) from Tox21 10K library - cell viability counter screen (AID 1224840; active means well fitted cell-killing curve with a large enough effect in the repeat runs, not every such curve was filed as active; further: nearly all actives have a fitted effect of over 40% in size)
How it was run: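 PGC/ERR cells (2,000/well) plated 6 h, then compound-treated for 17.5 h at 37 C. Viability measured by CellTiter-Fluor fluorescence after 30 min at 37 C, multiplexed with the pathway assay.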

[9] = qHTS assay to identify small molecule antagonists of the estrogen related receptor signaling pathway with the pleiotropic PPARgamma coactivator (PGC) from Tox21 10K library (AID 1224841; call rule not given here; further: series mostly up to about 92 µM; actives are mostly falling curves and most rising ones were filed inactive; nearly all actives have a fitted effect of over 50% in size)
How it was run: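 PGC/ERR cell line, 2,000 cells/well, pre-incubated 6 hours at 37 C, then exposed to compounds for 18 hours at 37 C; luciferase read with One-Glo luminescence after 30 min at room temperature.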

[10] = qHTS assay to identify small molecule agonists of the estrogen related receptor signaling pathway with the pleiotropic PPARgamma coactivator (PGC) from Tox21 10K library (AID 1224842); further: nearly all actives have a fitted effect of over 15% in size
How it was run: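 PGC/ERR reporter cells (NTP line) were seeded 2,000 per well, rested 6 h at 37 C/5% CO2, then pin-dosed with compounds in DMSO for 18 h at 37 C; luciferase read by One-Glo luminescence after 30 min at room temperature.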

[11] = target: Nuclear receptor subfamily 1 group I member 3 (Homo sapiens) (UniProt Q14994); assay: qHTS assay to identify small molecule agonists of the constitutive androstane receptor (CAR) signaling pathway (AID 1224839); further: series mostly up to about 92 µM; nearly all actives have a fitted effect of over 15% in size
Nuclear receptor subfamily 1 group I member 3 (Homo sapiens), sequence (Q14994 whole entry, looked up): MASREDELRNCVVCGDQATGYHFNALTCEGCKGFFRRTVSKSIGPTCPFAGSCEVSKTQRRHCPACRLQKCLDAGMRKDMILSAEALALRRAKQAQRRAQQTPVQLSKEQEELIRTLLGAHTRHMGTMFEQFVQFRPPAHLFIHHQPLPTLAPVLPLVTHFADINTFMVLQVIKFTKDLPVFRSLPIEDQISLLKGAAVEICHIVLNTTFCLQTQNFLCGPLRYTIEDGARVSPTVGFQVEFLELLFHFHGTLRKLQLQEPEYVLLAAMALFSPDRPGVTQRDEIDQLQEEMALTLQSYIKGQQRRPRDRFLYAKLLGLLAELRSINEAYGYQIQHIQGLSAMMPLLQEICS
How it was run: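 HepG2 cells stably expressing hCAR and a CYP2B6-2.2kb luciferase reporter were treated with compounds at 15 concentrations plus 0.75 uM PK11195 (final) for 24 h at 37 C; luminescence was read after ONE-Glo addition.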

[12] = target: Nuclear receptor subfamily 1 group I member 3 (Homo sapiens) (UniProt Q14994); assay: qHTS assay to identify small molecule antagonists of the constitutive androstane receptor (CAR) signaling pathway (AID 1224838); further: nearly all actives have a fitted effect of over 40% in size
How it was run: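 HepG2 cells stably carrying hCAR and a CYP2B6-2.2kb luciferase reporter, seeded 4 hrs before compound (15 concentrations). Stimulated with 50 nM CITCO for 24 hr at 37 C. ONE-Glo luminescence read after 30 min at room temperature.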

[13] = qHTS assay to identify small molecule antagonists of the retinoic acid receptor (RAR) signaling pathway (AID 1159552; further: nearly all actives have a fitted effect of over 50% in size)
How it was run: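 RARE-luc C3RL4 cells; cpds + 1 uM (final) retinol, 6 hr, 37 C/5% CO2; luciferase reagent, 30 min RT, luminescence readout. Inhibitors of retinol-driven signal scored.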

[14] = qHTS assay to identify small molecule agonists of the retinoic acid receptor (RAR) signaling pathway (AID 1159553)
How it was run: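 C3RL4 RARE-luciferase cells were seeded at 1,000/well and grown overnight at 37 C, then exposed to compounds for 6 hr at 37 C, 5% CO2. Luciferase reagent was added and luminescence was read after 30 min at room temperature.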
On the % scale 0 is the no-effect control and ±100 the full control effect.

Cc1cc(C)cc(OCC2CNC(=O)O2)c1 (stereo not drawn)
inactive: Potency [1] | Potency [2] | outcome [3] | Potency [4] | Potency [5] | outcome [6] | outcome [7] | outcome [8]

NC(CS)C(=O)O (stereo not drawn)
inactive: Potency [1] | Potency [2] | outcome [3] | Potency [4] | Potency [5] | outcome [6] | outcome [7] | outcome [8]

CN1[C@@H]2CC[C@H]1CC(NC(=O)n1c(=O)[nH]c3ccccc31)C2 (stereo partly drawn)
inactive: Potency [1] | Potency [2] | outcome [3] | Potency [4] | Potency [5] | outcome [6] | outcome [7] | outcome [8] | Potency [9] | Potency [10]

CCc1cc(S(=O)(=O)O)c2cc(C(C)C)cccc1-2
inactive: Potency [1] | Potency [2] | outcome [3] | Potency [4] | Potency [5] | outcome [6] | outcome [7] | outcome [8]

C/C=C1\C(=O)C[C@H]2[C@@H]3CCC4=CC(=O)CC[C@]4(C)[C@H]3CC[C@]12C
inactive: Potency [1] | Potency [2] | outcome [3] | Potency [4] | Potency [5] | outcome [6] | outcome [7] | outcome [8]

CCCCC=O
inactive: Potency [2] | outcome [3] | Potency [4] | Potency [5] | outcome [6] | outcome [7] | outcome [8]
active: Potency [1] 17.4 µM

OCC(O)[C@@H](O)[C@H](O)[C@H](O)CO[C@H]1O[C@H](CO)[C@@H](O)[C@H](O)[C@H]1O (stereo partly drawn)
inactive: Potency [1] | Potency [2] | outcome [3] | Potency [4] | Potency [5] | outcome [6] | outcome [7] | outcome [8]

Cc1cc(C)c(NC(=O)CN(CC(=O)O)CC(=O)O)c(C)c1Br
inactive: Potency [1] | Potency [2] | outcome [3] | Potency [4] | Potency [5] | outcome [6] | outcome [7] | Potency [11] | outcome [8]

CCOC(=O)[C@H](CCc1ccccc1)N[C@@H](C)C(=O)N1CCC[C@H]1C(=O)O
inactive: Potency [1] | Potency [2] | outcome [3] | Potency [4] | Potency [5] | outcome [6] | outcome [7] | outcome [8] | Potency [9] | Potency [10]

CC(=O)CCc1ccc(O)cc1
inactive: Potency [1] | Potency [2] | outcome [3] | Potency [4] | Potency [5] | outcome [6] | outcome [7] | outcome [8]

CC(C)CCCCCCN
inactive: Potency [1] | Potency [2] | outcome [3] | Potency [4] | Potency [5] | outcome [6] | outcome [7] | Potency [11] | outcome [8]

Nc1[nH]c(=O)ncc1F
inactive: Potency [1] | Potency [2] | outcome [3] | Potency [4] | Potency [5] | outcome [6] | outcome [7] | outcome [8] | Potency [9] | Potency [10]

CCC(C)(C)C1CCC(OC)CC1 (stereo not drawn)
inactive: Potency [1] | Potency [2] | Potency [4] | Potency [5] | outcome [6] | Potency [12] | Potency [11] | outcome [8] | Potency [9] | Potency [10]

O=C(CCOCCOCCOCCOCCC(=O)Nc1c(I)cc(I)c(C(=O)O)c1I)Nc1c(I)cc(I)c(C(=O)O)c1I
inactive: Potency [1] | Potency [2] | Potency [13] | Potency [14] | Potency [4] | Potency [5] | outcome [6] | outcome [7] | outcome [8]

N[C@@H](CS)C(=O)O
inactive: Potency [1] | Potency [2] | outcome [3] | Potency [4] | Potency [5] | outcome [6] | outcome [8]

CC(C)N1C(=O)c2ccccc2C1=O
inactive: Potency [1] | Potency [2] | outcome [3] | Potency [4] | Potency [5] | outcome [6] | Potency [11] | outcome [8]

C1CCCCCCCCCCC1
inactive: activation [1] 0.57% [at 15.8 µM] | activity change, negative = cytotoxicity [2] 1.49% [at 15.8 µM] | activity change, negative = cytotoxicity [3] -2.08% [at 19 µM] | viability change, negative = cytotoxic [4] 0.43% [at 19 µM] | activity change, negative = inhibition [5] -7.22% [at 23.6 µM] | viability change, negative = cytotoxic [6] -17.1% [at 19 µM] | activity change, negative = cytotoxicity [7] -6.25% [at 19 µM] | viability change, negative = cytotoxic [8] 11% [at 19 µM] | activation [10] 0.749% [at 19 µM]

C=C(C)C(=O)OCCCCCCCCCCCCCCCCCC
inactive: activation [1] 6.68% [at 15.8 µM] | activity change, negative = cytotoxicity [2] 15.1% [at 15.8 µM] | activity change, negative = cytotoxicity [3] -0.339% [at 19 µM] | viability change, negative = cytotoxic [4] -0.607% [at 19 µM] | activity change, negative = inhibition [5] -0.803% [at 23.6 µM] | viability change, negative = cytotoxic [6] 1.14% [at 19 µM] | viability change, negative = cytotoxic [8] 1.61% [at 19 µM]

Cc1ncc(CSSCc2cnc(C)c(O)c2CO)c(CO)c1O
inactive: Potency [1] | Potency [2] | outcome [3] | Potency [4] | Potency [5] | outcome [6] | outcome [7] | outcome [8] | Potency [9] | Potency [10]

CCCCCCCCCCCCCCCCCCOCC(O)CO (stereo not drawn)
inactive: Potency [1] | Potency [2] | outcome [3] | Potency [4] | Potency [5] | outcome [6] | Potency [12] | Potency [11] | outcome [8]
